According to the supplement of paper PMC10849652:
Targets with a hit are over-represented here; the source holds about 7,900 in all. About 0.6% of all pairs of compound and target were hits.

Legend:
Experiment in all cases: log2 fold change, soluble protein after heating vs DMSO (PISA); higher = thermal stabilisation; K562 cells, 10 uM, 30 min; active = over 0.2 and 3.5 SD of the protein, either way, in both replicates (recomputed)
[1] = compound: COC1=CC=C(C=C1)CN2C=CC3=C2C=C(C=C3)C(=O)NO
Procedure, shortened: (§1)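 Aliquots of K562 cells (2×10^6 cells/mL) treated with 10 μM compound for 30 min were heated for 3 min over 48°C-58°C. After pooling and extraction in PBS with 0.5% NP-40 at 4°C, soluble protein from a 21,000xg, 90 min spin was quantified by TMTpro 16plex LC-MS/MS with channel sums equalised. Thermal stability is expressed against control samples, from duplicates, as a log2 fold change.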

filanesib = compound: CON(C)C(=O)N1N=C(c2cc(F)ccc2F)S[C@@]1(CCCN)c1ccccc1 [filanesib]
Procedure, shortened: as §1

zotarolimus = compound: CO[C@H]1C[C@@H]2CC[C@@H](C)[C@@](O)(O2)C(=O)C(=O)N2CCCC[C@H]2C(=O)O[C@H]([C@H](C)C[C@@H]2CC[C@H](n3cnnn3)[C@H](OC)C2)CC(=O)[C@H](C)/C=C(\C)[C@@H](O)[C@@H](OC)C(=O)[C@H](C)C[C@H](C)/C=C/C=C/C=C/1C [zotarolimus]
Procedure, shortened: as §1

idasanutlin = compound: COc1cc(C(=O)O)ccc1NC(=O)[C@@H]1N[C@@H](CC(C)(C)C)[C@](C#N)(c2ccc(Cl)cc2F)[C@H]1c1cccc(Cl)c1F [idasanutlin]
Procedure, shortened: as §1

alisertib = compound: COc1cc(Nc2ncc3c(n2)-c2ccc(Cl)cc2C(c2c(F)cccc2OC)=NC3)ccc1C(=O)O [alisertib]
Procedure, shortened: as §1

[2] = compound: COc1cc2nc(-c3cc(F)ccc3O)nc(N[C@@H]3CNC[C@H]3C(C)(C)O)c2cc1OC
Procedure, shortened: as §1

gefitinib = compound: COc1cc2ncnc(Nc3ccc(F)c(Cl)c3)c2cc1OCCCN1CCOCC1 [gefitinib]
Procedure, shortened: as §1

[3] = compound: COc1cccc2cc(-c3nc([C@H]4CC[C@H](C(=O)O)CC4)n4ncnc(N)c34)[nH]c12
Procedure, shortened: as §1

lapatinib = compound: CS(=O)(=O)CCNCc1ccc(-c2ccc3ncnc(Nc4ccc(OCc5cccc(F)c5)c(Cl)c4)c3c2)o1 [lapatinib]
Procedure, shortened: as §1

pictilisib = compound: CS(=O)(=O)N1CCN(Cc2cc3nc(-c4cccc5[nH]ncc45)nc(N4CCOCC4)c3s2)CC1 [pictilisib]
Procedure, shortened: as §1

Measured: log2 fold change

ECH1 (UniProt Q13011)
Sequence of UniProt Q13011 (Q13011 whole entry, looked up): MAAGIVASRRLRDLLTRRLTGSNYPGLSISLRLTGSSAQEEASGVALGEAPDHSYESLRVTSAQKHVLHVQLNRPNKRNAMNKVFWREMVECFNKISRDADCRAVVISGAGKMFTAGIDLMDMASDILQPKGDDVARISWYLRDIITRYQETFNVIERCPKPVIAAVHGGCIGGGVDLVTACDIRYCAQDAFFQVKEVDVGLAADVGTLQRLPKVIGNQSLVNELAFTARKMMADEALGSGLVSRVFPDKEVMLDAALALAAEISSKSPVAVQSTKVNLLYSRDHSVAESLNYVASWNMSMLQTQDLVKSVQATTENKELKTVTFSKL
inactive: [1] -0.008 | filanesib -0.215 | zotarolimus -0.05 | idasanutlin -0.134 | alisertib 0.033 | [2] 0.045 | gefitinib -0.032 | [3] 0.02 | lapatinib -0.011 | pictilisib 0.033

DCP2 (UniProt Q8IU60)
inactive: [1] -0.085 | filanesib 0.121 | zotarolimus -0.037 | idasanutlin 0.167 | [2] 0.075 | lapatinib -0.042

EEF1D isoform 2 (UniProt P29692)
inactive: [1] -0.038 | filanesib 0.034 | zotarolimus 0.036 | idasanutlin -0.042 | alisertib -0.016 | [2] 0.028 | gefitinib 0.028 | [3] -0.011 | lapatinib 0.022 | pictilisib -0.01

DIAPH1 (UniProt O60610)
inactive: [1] 0.008 | filanesib 0.083 | zotarolimus 0.081 | idasanutlin 0.04 | alisertib -0.099 | [2] -0.06 | gefitinib 0.046 | [3] -0.193 | lapatinib 0.075 | pictilisib 0.006

DCAF10 (UniProt Q5QP82)
inactive: [1] -0.047 | filanesib 0.016 | zotarolimus -0.01 | idasanutlin 0.002 | alisertib 0.09 | [2] 0.076 | gefitinib -0.051 | [3] -0.067 | lapatinib -0.081 | pictilisib 0.032

EXOC6 (UniProt Q8TAG9)
Sequence of UniProt Q8TAG9 (Q8TAG9 whole entry, looked up): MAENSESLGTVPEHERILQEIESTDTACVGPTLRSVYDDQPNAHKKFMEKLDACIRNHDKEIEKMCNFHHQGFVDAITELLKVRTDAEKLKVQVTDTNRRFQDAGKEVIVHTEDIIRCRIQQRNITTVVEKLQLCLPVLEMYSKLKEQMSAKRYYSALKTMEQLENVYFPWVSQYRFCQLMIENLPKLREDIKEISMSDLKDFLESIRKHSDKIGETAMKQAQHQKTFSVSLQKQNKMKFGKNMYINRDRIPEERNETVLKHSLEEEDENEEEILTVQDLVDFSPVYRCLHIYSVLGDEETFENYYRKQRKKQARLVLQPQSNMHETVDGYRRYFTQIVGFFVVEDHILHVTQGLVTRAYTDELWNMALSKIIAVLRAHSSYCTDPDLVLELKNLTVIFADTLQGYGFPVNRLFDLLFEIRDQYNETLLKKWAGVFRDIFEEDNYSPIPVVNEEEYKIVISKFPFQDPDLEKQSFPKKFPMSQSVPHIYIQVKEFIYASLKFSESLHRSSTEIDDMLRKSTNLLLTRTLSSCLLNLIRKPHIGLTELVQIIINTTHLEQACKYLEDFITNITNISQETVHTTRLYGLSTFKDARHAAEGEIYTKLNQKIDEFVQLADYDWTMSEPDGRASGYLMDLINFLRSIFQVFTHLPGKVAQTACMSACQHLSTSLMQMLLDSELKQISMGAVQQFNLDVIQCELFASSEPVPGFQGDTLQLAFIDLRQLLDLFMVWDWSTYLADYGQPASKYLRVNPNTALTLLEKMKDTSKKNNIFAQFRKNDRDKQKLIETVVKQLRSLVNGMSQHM
inactive: [1] -0.021 | filanesib 0.017 | zotarolimus 0.151 | idasanutlin -0.058 | alisertib -0.013 | [2] 0.119 | gefitinib -0.037 | [3] -0.101 | lapatinib -0.052 | pictilisib -0.003

EZH2 isoform 2 (UniProt Q15910)
inactive: [1] -0.105 | filanesib -0.113 | zotarolimus -0.073 | idasanutlin 0.073 | alisertib -0.209 | [2] -0.129 | [3] -0.144 | lapatinib 0.112

FAM193B (UniProt Q96PV7)
inactive: [1] -0.179 | filanesib 0.379 | zotarolimus -0.077 | idasanutlin 0.311 | [2] 0.112 | lapatinib -0.066

DCAF4 (UniProt Q8WV16)
inactive: filanesib 0.018 | alisertib -0.076 | gefitinib -0.012 | [3] 0.005 | pictilisib 0.074

ELOVL7 (UniProt A1L3X0)
inactive: zotarolimus 0.012 | idasanutlin -0.118

ELOVL5 isoform 2 (UniProt Q9NYP7)
inactive: filanesib -0.157 | zotarolimus -0.041 | idasanutlin -0.224 | alisertib -0.026 | [2] -0.05 | gefitinib -0.142 | [3] 0 | lapatinib 0.094 | pictilisib 0

EIF4G1 (UniProt Q04637)
inactive: zotarolimus -0.118 | idasanutlin 0.071 | pictilisib -0.307

EIF3J isoform 2 (UniProt O75822)
inactive: [1] -0.099 | filanesib 0.013 | idasanutlin 0.107 | alisertib -0.074 | [2] 0.051 | gefitinib 0.047 | [3] 0.02 | lapatinib -0.116

DLK1 (UniProt P80370)
inactive: [1] -0.021 | zotarolimus -0.095

DOP1A (UniProt Q5JWR5)
inactive: alisertib -0.013 | [3] 0.02

EPHB4 (UniProt P54760)
Sequence of UniProt P54760 (P54760 whole entry, looked up): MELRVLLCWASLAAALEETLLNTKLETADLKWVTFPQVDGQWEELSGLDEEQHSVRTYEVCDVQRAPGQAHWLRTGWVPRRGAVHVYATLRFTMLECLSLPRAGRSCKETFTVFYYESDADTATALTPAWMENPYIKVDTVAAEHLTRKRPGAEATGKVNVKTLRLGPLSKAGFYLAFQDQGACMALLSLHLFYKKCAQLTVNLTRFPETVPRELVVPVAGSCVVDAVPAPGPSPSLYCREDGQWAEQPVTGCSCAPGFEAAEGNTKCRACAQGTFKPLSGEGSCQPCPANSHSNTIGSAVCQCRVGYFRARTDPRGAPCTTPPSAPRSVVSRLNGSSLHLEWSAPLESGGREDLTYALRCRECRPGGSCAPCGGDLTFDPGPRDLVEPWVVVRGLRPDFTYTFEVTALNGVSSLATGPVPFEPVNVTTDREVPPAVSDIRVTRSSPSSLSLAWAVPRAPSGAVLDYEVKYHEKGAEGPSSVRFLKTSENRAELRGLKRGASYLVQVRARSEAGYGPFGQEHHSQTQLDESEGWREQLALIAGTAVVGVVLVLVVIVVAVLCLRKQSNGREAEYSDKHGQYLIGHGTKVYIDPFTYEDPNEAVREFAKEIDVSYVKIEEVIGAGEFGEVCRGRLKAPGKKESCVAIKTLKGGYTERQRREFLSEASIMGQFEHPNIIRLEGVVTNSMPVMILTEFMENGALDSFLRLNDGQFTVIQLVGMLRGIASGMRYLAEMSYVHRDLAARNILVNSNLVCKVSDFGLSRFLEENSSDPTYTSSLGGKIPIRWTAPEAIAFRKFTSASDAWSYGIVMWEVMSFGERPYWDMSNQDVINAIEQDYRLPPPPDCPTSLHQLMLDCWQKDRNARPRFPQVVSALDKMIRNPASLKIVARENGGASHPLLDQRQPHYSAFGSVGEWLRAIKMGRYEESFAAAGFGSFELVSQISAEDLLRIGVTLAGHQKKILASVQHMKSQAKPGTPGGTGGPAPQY
inactive: filanesib 0.134 | alisertib -0.017 | [2] 0.395 | lapatinib 0.08
active: [3] -0.937

CTSS (UniProt P25774)
Sequence of UniProt P25774 (P25774 whole entry, looked up): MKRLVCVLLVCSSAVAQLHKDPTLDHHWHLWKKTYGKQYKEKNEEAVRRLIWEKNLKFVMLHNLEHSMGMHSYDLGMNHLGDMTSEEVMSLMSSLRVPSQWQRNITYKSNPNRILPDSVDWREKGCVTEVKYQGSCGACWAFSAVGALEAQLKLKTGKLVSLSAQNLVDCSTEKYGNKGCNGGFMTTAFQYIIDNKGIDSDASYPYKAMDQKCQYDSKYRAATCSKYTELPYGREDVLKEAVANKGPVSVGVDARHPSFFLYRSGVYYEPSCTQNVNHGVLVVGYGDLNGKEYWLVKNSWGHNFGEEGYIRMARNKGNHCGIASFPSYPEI
inactive: [1] 0.019 | filanesib 0.051 | zotarolimus -0.081 | pictilisib -0.043

DENND1A isoform 6 (UniProt Q8TEH3)
inactive: [1] 0.154 | [2] -0.18 | lapatinib 0.06

EEF2K (UniProt O00418)
inactive: zotarolimus 0.021 | alisertib 0.031 | [2] -0.062 | lapatinib -0.017 | pictilisib -0.014
active: [3] -0.896

DHPS (UniProt M0R1T2)
inactive: filanesib -0.057

EID1 (UniProt Q9Y6B2)
Sequence of UniProt Q9Y6B2 (Q9Y6B2 whole entry, looked up): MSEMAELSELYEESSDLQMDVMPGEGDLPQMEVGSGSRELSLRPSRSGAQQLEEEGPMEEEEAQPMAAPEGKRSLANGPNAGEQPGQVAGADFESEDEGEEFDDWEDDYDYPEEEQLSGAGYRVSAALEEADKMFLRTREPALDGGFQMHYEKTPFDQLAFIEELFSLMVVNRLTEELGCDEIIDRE
inactive: filanesib 0.119 | alisertib 0.024 | [2] 0.015 | gefitinib -0.031 | [3] -0.239 | lapatinib -0.097 | pictilisib 0.3

DDX11 (UniProt Q96FC9)
active: [3] 0.437
inactive: [1] -0.069 | filanesib 0.144 | idasanutlin -0.05 | alisertib 0.088 | [2] 0.047 | gefitinib -0.009 | lapatinib -0.045

FAM135A (UniProt Q9P2D6)
inactive: filanesib 0.13 | gefitinib 0.052

EGR1 (UniProt P18146)
inactive: filanesib 0.463 | zotarolimus 0.125 | idasanutlin 0.164 | alisertib -0.54 | [2] -0.24 | gefitinib -0.183 | [3] 0.079 | lapatinib 0.067 | pictilisib -0.362

DCAF12 (UniProt Q5T6F0)
inactive: filanesib -0.037 | alisertib 0.073 | [3] 0.036 | pictilisib 0.16

DDX46, A0A0C4DG89
inactive: alisertib -0.083 | gefitinib 0.261 | [3] 0.032

DDB1 isoform 2 (UniProt Q16531)
inactive: filanesib 0.077 | pictilisib 0.094

DNAL1 (UniProt Q4LDG9)
inactive: [1] 0.009 | zotarolimus 0.024 | idasanutlin -0.098

EHBP1 (UniProt Q8NDI1)
inactive: zotarolimus -0.02 | idasanutlin 0.031 | alisertib 0.025 | [3] 0.086 | pictilisib 0.057

F2RL3 (UniProt Q96RI0)
inactive: zotarolimus -0.075 | idasanutlin -0.017 | [2] 0.017 | lapatinib 0.029

ENTR1 (UniProt Q96C92)
inactive: [2] -0.065 | lapatinib 0.075

FAM207A (UniProt Q9NSI2)
inactive: [1] -0.034 | filanesib 0.238 | idasanutlin 0.009 | alisertib 0.238 | [2] 0.108 | gefitinib -0.124 | [3] -0.146 | lapatinib 0.041 | pictilisib -0.097

DERPC (UniProt P0CG12)
inactive: [1] -0.016 | alisertib 0.021 | gefitinib 0.099 | [3] 0.086 | pictilisib -0.107

DOLPP1 (UniProt Q86YN1)
Sequence of UniProt Q86YN1 (Q86YN1 whole entry, looked up): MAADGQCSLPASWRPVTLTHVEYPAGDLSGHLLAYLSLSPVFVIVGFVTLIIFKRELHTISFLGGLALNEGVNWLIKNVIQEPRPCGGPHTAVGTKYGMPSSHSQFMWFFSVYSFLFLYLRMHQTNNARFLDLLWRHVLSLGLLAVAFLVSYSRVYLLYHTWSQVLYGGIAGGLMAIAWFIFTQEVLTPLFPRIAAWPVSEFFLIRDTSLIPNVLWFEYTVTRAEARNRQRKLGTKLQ
inactive: [1] -0.05 | zotarolimus -0.003 | idasanutlin -0.043 | alisertib -0.022 | [2] 0.129 | gefitinib 0.013 | [3] 0.011 | lapatinib -0.07

CTNNBL1 (UniProt Q8WYA6)
inactive: [2] -0.008 | lapatinib -0.581

CYP24A1 (UniProt Q07973)
inactive: [1] 0.1 | idasanutlin 0.039 | alisertib -0.095 | [2] 0.091 | gefitinib -0.044 | [3] -0.306 | lapatinib 0.067 | pictilisib -0.059

ENTPD7 (UniProt Q9NQZ7)
inactive: [1] -0.031 | filanesib -0.268 | alisertib -0.054 | [2] 0.06 | gefitinib -0.026 | [3] 0.03 | lapatinib 0.099

EEF1D isoform 3 (UniProt P29692)
inactive: alisertib -0.067 | [3] -0.105

DENND10 (UniProt Q8TCE6)
Sequence of UniProt Q8TCE6 (Q8TCE6 whole entry, looked up): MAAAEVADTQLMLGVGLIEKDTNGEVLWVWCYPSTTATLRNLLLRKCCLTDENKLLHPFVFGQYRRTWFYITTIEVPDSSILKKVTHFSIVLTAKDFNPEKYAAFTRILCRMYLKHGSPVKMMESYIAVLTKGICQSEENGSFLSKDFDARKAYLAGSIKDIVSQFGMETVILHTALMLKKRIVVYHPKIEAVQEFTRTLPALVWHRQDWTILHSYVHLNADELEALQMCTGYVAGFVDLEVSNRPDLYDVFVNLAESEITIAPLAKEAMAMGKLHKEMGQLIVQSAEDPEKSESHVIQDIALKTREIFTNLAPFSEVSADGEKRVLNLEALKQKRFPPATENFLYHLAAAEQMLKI
inactive: filanesib -0.133 | zotarolimus -0.017 | idasanutlin 0.003 | alisertib -0.065 | [2] 0.114 | gefitinib 0.1 | [3] -0.05 | lapatinib -0.021

ERF (UniProt P50548)
inactive: filanesib 0.328 | pictilisib 0.148

DNAJB1 (UniProt M0R128)
inactive: zotarolimus -0.062

ELMO1 (UniProt Q92556)
Sequence of UniProt Q92556 (Q92556 whole entry, looked up): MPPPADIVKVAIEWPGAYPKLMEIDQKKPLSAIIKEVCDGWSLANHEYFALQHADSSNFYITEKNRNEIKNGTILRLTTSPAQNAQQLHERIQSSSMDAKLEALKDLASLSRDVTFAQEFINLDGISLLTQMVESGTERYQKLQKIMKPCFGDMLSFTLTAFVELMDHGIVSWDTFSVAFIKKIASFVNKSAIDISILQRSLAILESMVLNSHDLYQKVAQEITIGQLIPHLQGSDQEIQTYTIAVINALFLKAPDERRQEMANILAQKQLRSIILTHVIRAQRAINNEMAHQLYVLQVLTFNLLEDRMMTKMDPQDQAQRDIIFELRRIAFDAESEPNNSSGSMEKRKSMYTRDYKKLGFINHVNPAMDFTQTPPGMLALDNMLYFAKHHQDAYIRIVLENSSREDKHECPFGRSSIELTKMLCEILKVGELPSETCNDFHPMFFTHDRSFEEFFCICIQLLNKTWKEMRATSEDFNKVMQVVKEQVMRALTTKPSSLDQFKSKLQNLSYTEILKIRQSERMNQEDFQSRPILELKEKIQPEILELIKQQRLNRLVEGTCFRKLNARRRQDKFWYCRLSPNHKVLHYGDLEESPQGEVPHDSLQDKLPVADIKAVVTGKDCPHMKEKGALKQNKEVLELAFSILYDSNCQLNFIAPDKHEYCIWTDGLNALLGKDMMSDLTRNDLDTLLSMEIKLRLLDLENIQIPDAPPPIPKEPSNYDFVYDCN
inactive: [1] -0.108 | filanesib 0.072 | alisertib 0.212 | gefitinib 0.017 | [3] 0.08

EDRF1 (UniProt Q3B7T1)
inactive: filanesib 0.052 | alisertib -0.033 | [3] 0.044 | pictilisib 0.244
active: zotarolimus 0.419

FAM160A2 isoform 2 (UniProt Q8N612)
inactive: [1] -0.082 | zotarolimus 0.067 | alisertib 0.031 | gefitinib 0.158 | [3] 0.103 | pictilisib -0.056

FAM117B (UniProt Q6P1L5)
Sequence of UniProt Q6P1L5 (Q6P1L5 whole entry, looked up): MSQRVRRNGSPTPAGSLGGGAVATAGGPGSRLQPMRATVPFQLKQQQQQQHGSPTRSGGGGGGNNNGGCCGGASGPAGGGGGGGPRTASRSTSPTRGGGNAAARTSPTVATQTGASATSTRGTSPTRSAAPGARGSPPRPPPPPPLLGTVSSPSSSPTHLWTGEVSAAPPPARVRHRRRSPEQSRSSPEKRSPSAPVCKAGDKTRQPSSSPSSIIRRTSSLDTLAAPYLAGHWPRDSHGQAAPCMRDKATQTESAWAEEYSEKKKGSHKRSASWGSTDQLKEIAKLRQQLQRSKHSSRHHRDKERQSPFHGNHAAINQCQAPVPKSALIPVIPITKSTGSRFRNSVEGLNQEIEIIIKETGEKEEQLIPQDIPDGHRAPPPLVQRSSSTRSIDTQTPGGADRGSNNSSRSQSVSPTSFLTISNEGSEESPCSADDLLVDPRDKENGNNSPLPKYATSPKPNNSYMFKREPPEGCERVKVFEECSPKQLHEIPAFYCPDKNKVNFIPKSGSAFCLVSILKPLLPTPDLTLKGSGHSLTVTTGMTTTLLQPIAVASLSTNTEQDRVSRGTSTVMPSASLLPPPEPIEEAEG
inactive: [1] 0.053 | zotarolimus 0.007 | idasanutlin -0.062 | pictilisib 0.208

DBNL (UniProt Q9UJU6)
inactive: zotarolimus -0.324

EIF2AK3 (UniProt Q9NZJ5)
inactive: [1] 0.135 | zotarolimus -0.06 | idasanutlin -0.039 | alisertib -0.141 | [2] 0.201 | gefitinib -0.161 | [3] 0.078 | lapatinib 0.146 | pictilisib -0.233

DEGS1 (UniProt O15121)
Sequence of UniProt O15121 (O15121 whole entry, looked up): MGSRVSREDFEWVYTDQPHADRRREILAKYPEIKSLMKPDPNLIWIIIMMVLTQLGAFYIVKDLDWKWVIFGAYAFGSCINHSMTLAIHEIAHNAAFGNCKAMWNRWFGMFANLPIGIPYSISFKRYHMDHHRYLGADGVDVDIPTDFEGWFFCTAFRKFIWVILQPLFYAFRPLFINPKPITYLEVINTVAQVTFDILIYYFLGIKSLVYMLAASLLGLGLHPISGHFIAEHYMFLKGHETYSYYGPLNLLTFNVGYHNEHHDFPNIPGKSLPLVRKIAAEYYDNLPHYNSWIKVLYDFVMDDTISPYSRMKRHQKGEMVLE
inactive: filanesib -0.048 | zotarolimus 0.027 | idasanutlin 0.039 | alisertib 0.028 | [2] -0.013 | gefitinib -0.002 | [3] -0.018 | lapatinib -0.034 | pictilisib 0
